Test results taken from PubChem BioAssay (Tox21).
Where “and” joins values, the source holds several entries; their conditions need not be identical. Identical values can stand only once. Records with an inconclusive call do not appear. Where a structure was tested more than once in an assay, its records may differ in their call. Calls of active or inactive are those of the source. Unless noted, the call rests on the fitted dose curve; in most records, active means well fitted curve in the direction sought with a large enough effect in the repeat runs; inconclusive means weak or mixed curves; inactive means no such curve, though single readings can be large; an effect the other way counts as inactive or inconclusive.

How the values were obtained:
[1] = biological target: Luciferin 4-monooxygenase (Photinus pyralis) (UniProt P08659); assay: qHTS assay to identify small molecule inhibitors of firefly luciferase (AID 1224835); further: series mostly up to about 120 µM; nearly all actives have a fitted effect of over 25% in size
Luciferin 4-monooxygenase (Photinus pyralis), sequence (P08659 whole entry, looked up): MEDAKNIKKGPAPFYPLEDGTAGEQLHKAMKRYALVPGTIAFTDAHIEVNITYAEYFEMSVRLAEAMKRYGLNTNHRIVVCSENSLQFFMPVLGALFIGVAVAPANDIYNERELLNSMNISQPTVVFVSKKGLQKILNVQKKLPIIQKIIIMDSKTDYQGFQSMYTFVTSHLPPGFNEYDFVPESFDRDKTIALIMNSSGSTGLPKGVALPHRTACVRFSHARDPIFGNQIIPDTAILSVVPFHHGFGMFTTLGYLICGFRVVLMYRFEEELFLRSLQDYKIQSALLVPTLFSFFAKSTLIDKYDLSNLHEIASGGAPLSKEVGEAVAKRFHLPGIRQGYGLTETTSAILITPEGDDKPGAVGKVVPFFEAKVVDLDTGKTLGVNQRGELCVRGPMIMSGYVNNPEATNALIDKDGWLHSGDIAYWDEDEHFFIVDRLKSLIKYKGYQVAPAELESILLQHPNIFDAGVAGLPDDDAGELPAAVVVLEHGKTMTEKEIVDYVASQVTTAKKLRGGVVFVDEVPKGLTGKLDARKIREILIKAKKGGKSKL
In short: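 Biochemical qHTS: compounds run as interplate titrations against purified firefly enzyme, with D-luciferin and ATP each at its KM concentration. Light output recorded by CCD imaging.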

[2] = qHTS assay to identify small molecule agonists of the constitutive androstane receptor (CAR) signaling pathway - cell viability counter screen (AID 1224836); further: nearly all actives have a fitted effect of over 45% in size; further: potency means the concentration at half of the fitted maximal effect; on viability change, negative = cytotoxic: series mostly up to about 92 µM
In short: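 Viability read-out: CellTiter-Fluor fluorescence after 23 h compound exposure at 37 C/5% CO2 in double-stable HepG2-CYP2B6-hCAR cells, with PK11195 present at 0.75 uM final; compounds tested in 15-point titration.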

[3] = qHTS assay to identify small molecule antagonists of the constitutive androstane receptor (CAR) signaling pathway - cell viability counter screen (AID 1224837); further: nearly all actives have a fitted effect of over 45% in size; further: potency means the concentration at half of the fitted maximal effect; on activity change, negative = cytotoxicity: series mostly up to about 92 µM
In short: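 Cells are seeded, rested 4 hr at 37 C/5% CO2, dosed with compound (15-point series) and 50 nM CITCO, incubated a further 23 hr, and then CellTiter-Fluor reagent is added before fluorescence is read. The line is HepG2 with stable hCAR and CYP2B6-2.2kb.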

[4] = biological target: Nuclear receptor subfamily 1 group I member 3 (Homo sapiens) (UniProt Q14994); assay: qHTS assay to identify small molecule antagonists of the constitutive androstane receptor (CAR) signaling pathway (AID 1224838);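 further: HepG2 cells stably expressing hCAR with CYP2B6 luciferase reporter stimulated by CITCO; nearly all actives have a fitted effect of over 40% in size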; further: potency means the concentration at half of the fitted maximal effect
Nuclear receptor subfamily 1 group I member 3 (Homo sapiens), sequence (Q14994 whole entry, looked up): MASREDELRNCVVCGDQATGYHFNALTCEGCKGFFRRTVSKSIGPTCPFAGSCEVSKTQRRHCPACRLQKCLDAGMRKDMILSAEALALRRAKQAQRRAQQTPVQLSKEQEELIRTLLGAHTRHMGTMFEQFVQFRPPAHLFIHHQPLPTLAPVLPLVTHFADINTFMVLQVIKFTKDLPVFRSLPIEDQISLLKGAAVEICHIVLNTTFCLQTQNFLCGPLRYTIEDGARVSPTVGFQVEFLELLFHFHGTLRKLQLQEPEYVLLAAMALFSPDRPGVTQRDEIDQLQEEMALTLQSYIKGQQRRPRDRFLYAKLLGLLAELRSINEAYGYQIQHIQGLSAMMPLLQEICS
In short: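 Luminescence from a CYP2B6-2.2kb promoter reporter in hCAR-expressing HepG2 cells reflects CAR signaling. Cells received compounds at 15 concentrations and 50 nM CITCO (final), then incubated 24 h at 37 C/5% CO2.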

[5] = biological target: Nuclear receptor subfamily 1 group I member 3 (Homo sapiens) (UniProt Q14994); assay: qHTS assay to identify small molecule agonists of the constitutive androstane receptor (CAR) signaling pathway (AID 1224839); further: nearly all actives have a fitted effect of over 15% in size; further: potency means the concentration at half of the fitted maximal effect;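 on activation: HepG2 cells stably carrying human CAR and a CYP2B6 luciferase reporter; series mostly up to about 92 µM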
In short: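 Luminescence read-out (ONE-Glo, 30 min, room temperature) from double-stable HepG2-CYP2B6-hCAR cells exposed 24 h to 15-point compound series in presence of 0.75 uM PK11195 final.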

[6] = qHTS assay to identify small molecule antagonists of the estrogen related receptor signaling pathway with the pleiotropic PPARgamma coactivator (PGC) from Tox21 10K library - cell viability counter screen (AID 1224840; active means well fitted cell-killing curve with a large enough effect in the repeat runs, not every such curve was filed as active; further: nearly all actives have a fitted effect of over 40% in size; further: potency means the concentration at half of the fitted maximal effect)
In short: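 Cell viability is measured by CellTiter-Fluor fluorescence in PGC/ERR cells that receive compounds after a 6-hour attachment period and are then incubated 17.5 hours at 37 C.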

[7] = biological target: Thyrotropin receptor (Homo sapiens) (UniProt P16473); assay: qHTS assay to identify small molecule agonists of the thyroid stimulating hormone receptor (TSHR) signaling pathway (AID 1224843; calls by dose curve; further: nearly all actives have a fitted effect of over 45% in size; further: potency means the concentration at half of the fitted maximal effect)
Thyrotropin receptor (Homo sapiens), sequence (P16473 whole entry, looked up): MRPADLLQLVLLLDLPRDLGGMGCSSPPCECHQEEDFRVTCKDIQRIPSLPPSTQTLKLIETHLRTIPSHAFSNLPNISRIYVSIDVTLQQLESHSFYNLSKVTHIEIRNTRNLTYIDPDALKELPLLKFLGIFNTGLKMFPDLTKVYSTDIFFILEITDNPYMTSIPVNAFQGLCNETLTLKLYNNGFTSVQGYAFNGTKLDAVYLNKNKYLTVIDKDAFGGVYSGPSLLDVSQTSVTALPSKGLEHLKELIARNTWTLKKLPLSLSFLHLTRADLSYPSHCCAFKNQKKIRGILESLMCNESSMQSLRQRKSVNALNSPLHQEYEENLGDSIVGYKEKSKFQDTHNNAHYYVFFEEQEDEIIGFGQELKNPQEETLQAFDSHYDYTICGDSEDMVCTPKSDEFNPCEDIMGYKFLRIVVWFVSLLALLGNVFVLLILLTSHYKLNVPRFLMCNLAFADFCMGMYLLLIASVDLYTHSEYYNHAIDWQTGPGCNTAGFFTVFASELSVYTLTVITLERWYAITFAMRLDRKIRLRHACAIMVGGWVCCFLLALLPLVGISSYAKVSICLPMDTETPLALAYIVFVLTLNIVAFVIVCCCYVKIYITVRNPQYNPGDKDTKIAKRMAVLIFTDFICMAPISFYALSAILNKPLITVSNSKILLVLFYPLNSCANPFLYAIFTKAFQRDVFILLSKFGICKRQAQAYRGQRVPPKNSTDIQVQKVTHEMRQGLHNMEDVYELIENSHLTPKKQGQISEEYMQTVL
In short: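 Agonist-mode screen: TSHR HEK293 cells received test chemicals for half an hour at room temperature, then HTRF cAMP detection reagents for one hour prior to fluorescence measurement. Each chemical ran as a 15-concentration series, triplicated.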

[8] = qHTS assay to identify small molecule antagonists of the estrogen related receptor (ERR) signaling pathway from Tox21 library - cell viability counter screen (AID 1224834); further: nearly all actives have a fitted effect of over 30% in size; further: potency means the concentration at half of the fitted maximal effect
In short: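 Compounds in DMSO were pinned onto ERR cells that had been incubated for 6 h, and the plates were held at 37 C for 17.5 h. CellTiter-Fluor reagent was then added and fluorescence was measured after 30 min.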

[9] = qHTS assay to identify small molecule antagonists of the estrogen related receptor signaling pathway with the pleiotropic PPARgamma coactivator (PGC) from Tox21 10K library (AID 1224841; call rule not given here; further: actives are mostly falling curves and most rising ones were filed inactive; nearly all actives have a fitted effect of over 50% in size; further: potency means the concentration at half of the fitted maximal effect; on activity, negative = inhibition: series mostly up to about 92 µM)
In short: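 Cells stably carrying the PGC/ERR reporter, seeded at 2,000 per well, received pin-transferred compounds 6 h post-plating. Exposure lasted 18 h at 37 C. Signal: One-Glo luminescence.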

[10] = qHTS assay to identify small molecule agonists of the estrogen related receptor signaling pathway with the pleiotropic PPARgamma coactivator (PGC) from Tox21 10K library (AID 1224842); further: nearly all actives have a fitted effect of over 15% in size; further: potency means the concentration at half of the fitted maximal effect
In short: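 PGC/ERR reporter cell line, 2,000 cells per well, incubated 6 h at 37 C before 23 nL compound in DMSO was added. After 18 h at 37 C, One-Glo luminescence read following 30 min at room temperature.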
On the % scale 0 is the no-effect control and ±100 the full control effect.

CC(Cc1ccccc1)NCc1ccccc1Cl (stereo unspecified)
active: Potency [5] 26.6 µM
inactive: Potency [1] | Potency [2] | Potency [3] | Potency [4] | Potency [6] | Potency [7]

CN(C)C(=O)Nc1cccc(OC(=O)NC(C)(C)C)c1
inactive: Potency [8] | Potency [1] | Potency [2] | Potency [3] | Potency [9] | Potency [10] | Potency [7]

SCc1ccccc1
inactive: Potency [8] | Potency [2] | Potency [3] | Potency [5] | Potency [6] | Potency [7]

COc1ccc2c(c1OC)C(=O)O[C@H]2[C@@H]1c2cc3c(cc2CCN1C)OCO3
inactive: Potency [1] | Potency [4] | Potency [5] | Potency [6] | Potency [7]
active: Potency [8] 6.68 µM

O=C(O)CCCOc1ccc(Cl)cc1Cl
inactive: Potency [8] | Potency [2] | Potency [3] | Potency [4] | Potency [5] | Potency [6] | Potency [7]

O=C(N[C@H]1CN2CCC1CC2)c1ccc2c(c1)OCCO2
inactive: Potency [8] | Potency [1] | Potency [3] | Potency [4] | Potency [5] | Potency [6] | Potency [9] | Potency [10] | Potency [7]

Cc1cnc(C2=NC(C)(C(C)C)C(=O)N2)c(C(=O)O)c1 (stereo unspecified)
inactive: Potency [8] | Potency [1] | Potency [2] | Potency [3] | Potency [7]

CN[C@@H](C)[C@H](O)c1ccccc1
inactive: Potency [1] | Potency [2] | Potency [3] | Potency [4] | Potency [5] | Potency [6] | Potency [7]

Clc1ccc(Cl)c(Cl)c1
2.98 µM (active) and inactive: Potency [7]
inactive: Potency [8] | Potency [2] | Potency [3] | Potency [4] | Potency [5] | Potency [6] | Potency [9] | Potency [10]

O=C(NCNC(=O)NC1C(=O)NC(=O)N1CO)NC1C(=O)NC(=O)N1CO (stereo unspecified)
inactive: Potency [8] | Potency [1] | Potency [6] | Potency [9] | Potency [10] | Potency [7]

[Cl-].[Cl-].[Hg+2]
active: Potency [8] 6.08 µM and 4.33 µM | Potency [2] 60.8 µM and 7.7 µM | Potency [3] 60.8 µM and 5.45 µM | Potency [6] 15.3 µM and 2.43 µM

CCC(C)(C)c1ccc(O)c(C(C)(C)CC)c1
53.9 µM (active) and inactive: Potency [6]
inactive: Potency [1] | Potency [5] | Potency [10]
active: Potency [8] 48 µM | Potency [2] 60.4 µM | Potency [7] 13.5 µM and 24.3 µM
60.4 µM (active) and inactive: Potency [9]

CCSCc1ccccc1OC(=O)NC
active: Potency [5] 27.3 µM
inactive: Potency [1] | Potency [2] | Potency [3] | Potency [4] | Potency [6]

CCCCNC(=O)OCC#CI
inactive: Potency [1] | Potency [5] | Potency [10]
active: Potency [8] 54.2 µM and 68.6 µM | Potency [2] 30.6 µM | Potency [4] 54.2 µM and 24.3 µM | Potency [7] 8.59 µM and 4.33 µM

NC(=S)c1c(Cl)cccc1Cl
inactive: Potency [8] | Potency [1] | Potency [2] | Potency [3] | Potency [7]

O=C(O)C(F)(F)C(F)(F)C(F)(F)C(F)(F)C(F)(F)C(F)(F)C(F)(F)C(F)(F)F
inactive: Potency [8] | Potency [2] | Potency [3] | Potency [6] | Potency [7]

O=C(O)C(O)C(O)C(=O)O (stereo unspecified)
inactive: Potency [8] | Potency [1] | Potency [6]

Cc1ncc(C[n+]2csc(CCO)c2C)c(N)n1
inactive: Potency [8] | Potency [2] | Potency [3] | Potency [5] | Potency [6] | Potency [7]

C[CH2][Hg][S]c1ccccc1C(=O)O
active: Potency [8] 6.86 µM and 9.44 µM | Potency [2] 19.3 µM and 11.9 µM | Potency [3] 12.2 µM and 7.5 µM | Potency [6] 4.33 µM and 11.9 µM | Potency [10] 1.22 µM and 2.37 µM
inactive: Potency [5] | Potency [9] | Potency [7]

COc1ccc(C(O)(c2cncnc2)C2CC2)cc1 (stereo unspecified)
inactive: Potency [1] | Potency [2] | Potency [3] | Potency [4] | Potency [5] | Potency [6] | Potency [9] | Potency [10] | Potency [7]

CCC(C)(C)O
inactive: Potency [1] | Potency [2] | Potency [3] | Potency [4] | Potency [5] | Potency [6] | Potency [7]

C#C[C@]1(O)CC[C@H]2[C@@H]3CCC4=CC(=O)CCC4=C3C=C[C@@]21CC
inactive: Potency [1] | Potency [2] | Potency [3] | Potency [4] | Potency [5]

CC(C)(C)OOC(C)(C)CCC(C)(C)OOC(C)(C)C
inactive: Potency [1] | Potency [2] | Potency [3] | Potency [4] | Potency [5] | Potency [6] | Potency [9] | Potency [10] | Potency [7]

O=C(CCl)CCl
inactive: Potency [8] | Potency [1] | Potency [2] | Potency [3] | Potency [7]

CCCCCl
inactive: Potency [8] | Potency [1] | Potency [2] | Potency [3] | Potency [9] | Potency [10] | Potency [7]

CCCCCCCCCCCC[N+](C)(C)CCOc1ccccc1
active: Potency [8] 61.1 µM and 26.6 µM | Potency [6] 61.1 µM and 29.8 µM
48.6 µM (active) and inactive: Potency [7]
inactive: Potency [1] | Potency [4] | Potency [5] | Potency [10]

Cc1nc2ccccc2c(=O)n1-c1ccccc1Cl
active: Potency [8] 21.2 µM | Potency [3] 16.9 µM
inactive: Potency [1] | Potency [5] | Potency [9] | Potency [10]

O=P(OCC(Br)CBr)(OCC(Br)CBr)OCC(Br)CBr (stereo unspecified)
inactive: Potency [1] | Potency [4] | Potency [5] | Potency [6] | Potency [7]
active: Potency [8] 49.2 µM and 51.7 µM

FC(Cl)(Cl)C(F)(Cl)Cl
inactive: Potency [1] | Potency [2] | Potency [3] | Potency [4] | Potency [5] | Potency [6] | Potency [7]

CC(C)(C#N)C(C)(C)C#N
inactive: Potency [1] | Potency [2] | Potency [3] | Potency [4] | Potency [5] | Potency [6] | Potency [9] | Potency [10]

Nc1c(Br)cc(Br)c2c1C(=O)c1ccccc1C2=O
inactive: activity change, negative = inhibition [1] -3.13% [at 23.6 µM] | viability change, negative = cytotoxic [2] -15% [at 19 µM] | activity change, negative = cytotoxicity [3] -15.6% [at 19 µM] | activity, negative = inhibition [4] 102% [at 19 µM] | activation [5] 7.31% [at 19 µM] | viability change, negative = cytotoxic [6] -14.9% [at 19 µM] | activity, negative = inhibition [9] 5.52% [at 19 µM] | activation [10] 0.394% [at 19 µM] | activation [7] -6.18% [at 19 µM]

CCCCC(CC)CO[N+](=O)[O-] (stereo unspecified)
inactive: Potency [8] | Potency [1] | Potency [2] | Potency [3] | Potency [7]

CCC1(CCC(C)C)C(=O)NC(=O)NC1=O
inactive: Potency [1] | Potency [2] | Potency [3] | Potency [4] | Potency [5] | Potency [6]

O=C(O)c1ccc(=O)[nH]c1
inactive: Potency [1] | Potency [2] | Potency [3] | Potency [4] | Potency [5] | Potency [6] | Potency [9] | Potency [10] | Potency [7]
